# From PubChem
# ATXN2 expr inh = Primary qHTS for Inhibitors of ATXN expression; 360,000 compounds, 0.72% hits; Potency, µM (highest dose often 57 µM), for inactives: top-dose activity change, negative = inhibition, most hits filed as inhibitors; HEK-293 ATXN2-luciferase reporter, luminescence, 24 h; also: potency is read from the fitted curve at half-maximal effect; % is scaled to controls: 0 for no effect and ±100 for the full control effect; nearly all actives have a fitted effect of over 55% in size
#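 ATXN2-luciferase reporter cells (luciferase flanked by upstream and downstream ATXN2 gene portions) were treated 24 h at 37 °C with compounds at up to 57 uM. SteadyGlo luminescence gave expression; GF-AFC fluorescence gave viability.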
# D3 ag = qHTS of D3 Dopamine Receptor Agonist: qHTS | D3R DiscoveRx beta-arrestin cells, luminescence, 90 min | D(3) dopamine receptor (Homo sapiens), P35462 | max activation, % | 410,000 compounds, 0.58% hits; in the data active = max activation above about 30%; also: 0% is about no effect
# Target sequence (P35462 whole entry, looked up): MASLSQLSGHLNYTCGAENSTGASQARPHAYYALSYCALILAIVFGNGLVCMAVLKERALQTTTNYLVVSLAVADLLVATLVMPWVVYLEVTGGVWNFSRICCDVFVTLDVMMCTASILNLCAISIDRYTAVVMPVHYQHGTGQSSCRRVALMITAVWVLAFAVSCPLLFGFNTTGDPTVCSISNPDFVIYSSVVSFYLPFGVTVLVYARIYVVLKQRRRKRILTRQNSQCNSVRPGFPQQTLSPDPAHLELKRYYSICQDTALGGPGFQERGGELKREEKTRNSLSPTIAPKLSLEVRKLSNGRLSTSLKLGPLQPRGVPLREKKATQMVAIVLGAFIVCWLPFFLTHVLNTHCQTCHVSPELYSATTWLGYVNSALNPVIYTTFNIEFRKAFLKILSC
#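 Agonist-mode cell screen: cells plated at 1500/well and incubated overnight at 37 °C, then exposed to library compounds for 90 min at 37 °C. Detection reagent was added for 30–60 min at room temperature, and luminescence was read.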
# HepG2 tox = qHTS for Inhibitors of TGF-b: Cytotox Counterscreen | 410,000 compounds, 0.76% hits | Potency, µM (titrated, usually from 46.1 µM), for the others: at the highest dose activity change, negative = cytotoxicity, actives largely listed as cytotoxic | HepG2 CAGA-GFP viability, ATP luminescence, 18 h | AID 588856, 2011; also: potency is read from the fitted curve at half-maximal effect
#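 HepG2 CAGA-GFP cells (1000/well, DMEM with 1% FBS) received compound, then TGF-beta at 500 pg/mL final, and were incubated 18 hours at 37 degrees C. Viability was read by CellTiter-Glo luminescence. Media-only wells were set as complete cell-killing and DMSO as no toxicity.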
# TGFb SMAD3 inh = qHTS for Inhibitors of TGF-b; HepG2 CAGA-GFP TGF-b/SMAD3 reporter, GFP fluorescence, 18 h; TGF-beta stimulated, 500 pg/mL final; AID 588855, 2011; Potency, µM (top dose mostly 46.1 µM), inactives show at the top dose activity, negative = inhibition, most hits filed as inhibitors; 410,000 compounds, 1.2% hits; also: potency is read from the fitted curve at half-maximal effect; % is scaled to controls: 0 for no effect and ±100 for the full control effect; nearly all actives have a fitted effect of over 65% in size
#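 HEPG2 CAGA-GFP reporter cells (1000/well, DMEM with 1% FBS) received compounds, then recombinant TGF-beta at 500 pg/mL final for 18 hours at 37 degrees C. Per-cell GFP summed per well was normalised to unstimulated and stimulated DMSO controls before curve fitting.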
# S2 tox = Viability Counterscreen for Primary qHTS for Inhibitors of ATXN expression. 400,000 compounds, 0.49% hits. AID 651635, 2014. Potency, µM (doses to about 56.7 µM), hits mostly cytotoxic. S2 cells (HEK-293 line with an ATXN2-luciferase reporter) viability, CellTiter-Fluor protease fluorescence, 24 h; also: potency is read from the fitted curve at half-maximal effect; nearly all actives have a fitted effect of over 40% in size
# DRD3 antagonist = qHTS of D3 Dopamine Receptor Antagonist: qHTS | AID 652054, 2013 | D3R cells, DiscoveRx beta-arrestin luminescence, antagonist mode; stronger effect = lower value | 360,000 compounds, 2.5% hits | max response, negative = inhibition, %; in the data active = max response below about -50%; inconclusive = no clear call, values can overlap the other calls; also: % is scaled to controls: 0 for no effect and ±100 for the full control effect
#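 Cells expressing the human receptor were seeded at 1500 cells/well, incubated overnight at 37 degrees C in 5% CO2, then exposed to library compounds with dopamine controls for 90 minutes at 37 degrees C before luminescent detection.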
# * = called active by the depositor; i = inactive; ? = inconclusive; · = not tested or not shown; ! = not confirmed by another sample. Rows were chosen to be rich in hits. Some 4.7% of all compounds tested hit in one or more screens of this group. Unless noted, calls follow the shape of the dose curve; as a rule, active = well fitted curve in the direction sought with a large enough effect; inconclusive = small, poorly fitted or top-dose-only effect, or another doubt; inactive = no such curve, though single readings can be large; an effect the other way counts as inactive or inconclusive.
SMILES,ATXN2 expr inh,D3 ag,HepG2 tox,TGFb SMAD3 inh,S2 tox,DRD3 antagonist
CC(=O)O[C@@]12CO[C@H]1C[C@H](O)[C@@]1(C)C(=O)[C@H](O)C3=C(C)[C@@H](O)C[C@@](O)([C@@H](OC(=O)c4ccccc4)[C@@H]21)C3(C)C,-7%,·,·,·,·,·
C[C@]12CC[C@@H]3c4ccc(OC(=O)N(CCCl)CCCl)cc4CC[C@H]3[C@@H]1CC[C@@H]2OP(=O)(O)O,13%,-8,·,·,?,·
CC(C)(C)c1cc(C=C(C#N)C#N)cc(C(C)(C)C)c1O,?,50*,-45%,?,?,50
COc1cccc(NP(=O)(Oc2ccccc2)Oc2ccccc2)c1,-13%,4,-6%,18µM*,i,-1
Cc1cc(C)cc(NC(=O)Cn2cc(C(=O)c3cccs3)c3ccccc32)c1,-32%,5,-26%,?,?,·
CCN(CC)CCNCC(=O)Nc1ccc(Cl)cc1C(=O)c1ccccc1,3%,1,-13%,-3%,i,-56*
O=C(O)CNC1c2ccccc2CSc2ccccc21 (stereo not given),1%,-2,27%,10%,i,3
Cc1ccccc1-n1c(CF)nc2ccc(N)cc2c1=O,·,11,·,·,·,·
CN(C)S(=O)(=O)c1ccc(C(=O)NCCSc2c(-c3ccccc3)[nH]c3ccccc23)cc1,-36%,-3,-10%,?,?,·
COc1cc2c(c(OC)c1OC)-c1ccc(O)cc1C(NC(C)=O)CC2 (stereo not given),4%,-19,1%,-2%,i,-24
CCO[C@H]1O[C@@H]2OC3(C)CC[C@H]4[C@H](C)CC[C@@H]([C@H]1C)[C@@]24OO3,-8%,·,·,·,i,·
CC(C(=O)c1cn(C)c2ccccc12)c1ccccc1 (stereo not given),4%,20,-2%,-14%,i,-70*
COC(=O)C[C@]1(C(=O)OC)CN(C#N)N(c2ccc(Cl)cc2)C12c1ccccc1-c1ccccc12,4µM*,-8,-106%,4µM*,5.6µM*,-74*
C#CC(O)(C=CCl)CC (stereo not given),5%,·,·,·,i,·
CCOc1ccccc1N1C(=O)NC(=O)/C(=C/c2ccc3c4c(cccc24)CC3)C1=O,-4%,1,6%,-4%,i,-52*
COC1CCC(OC2CC(C3(C)CCC4(CC(O)C(C)C(C(C)/C=C(\C)C(=O)C(C)CC(C)C(=O)O)O4)O3)OC3(OC(C4OC(O)(CO)C(C)CC4C)CC3C)C2C)OC1C (stereo not given),?,71*,-5%,?,·,133
O=C(CN1CCOCC1)c1cccc([N+](=O)[O-])c1,·,·,-9%,2%,·,·
CCN1CCN(S(=O)(=O)c2ccc(Cl)c(C(=O)N(CC)CC(=O)Nc3ccc(OC)cc3)c2)CC1,?,2,-7%,-5%,?,-163*
Cc1cc(C(=O)N=Nc2c(O)n(C)c3ccccc23)c(C)o1,13%,3,10%,7%,i,-3
Cc1cccc(Cn2c(=O)n(Cc3ccc(C(=O)NC4CCN(Cc5ccccc5)CC4)cc3)c(=O)c3ccccc32)c1,-2%,-20,-15%,?,i,·
CCCCCN1C(=O)c2cc(OC)ccc2[C@@]2(C(=O)OCC)Cc3cc(Cl)ccc3[C@@H]12,7.1µM*,-8,·,·,8.9µM*,?
C[C@]12CC[C@H]3[C@@H](CCC4=CC(=O)CC[C@@H]43)[C@@H]1CC[C@@H]2OC(=O)CCC1CCCCC1,?,·,·,·,i,·
CC(CN1CCOCC1)C(C#N)(c1ccccc1)c1ccccc1 (stereo not given),-5%,-15,5%,3%,i,7
CN1CCN(Cc2nc3ccccc3n2C)CC1,2%,2,-2%,1%,?,-16
CCC(=O)O[C@](Cc1ccccc1)(c1ccccc1)[C@H](C)CN(C)C,·,55*,·,·,?,·
SMILES,ATXN2 expr inh,D3 ag,HepG2 tox,TGFb SMAD3 inh,S2 tox,DRD3 antagonist
O=C(C1CCCN(S(=O)(=O)c2cccc3nsnc23)C1)N1CCN(c2cccc(Cl)c2)CC1 (stereo not given),-35%,32*,-9%,?,i,·
O=C(COc1ccccc1)N1CCN(CC(O)COc2ccccc2)CC1 (stereo not given),-1%,-13,-7%,0%,i,-74*
CC1(C)CSC(Nc2ccc(F)c(Cl)c2)=N1,25%,0,-23%,-19%,?,0
CCCCn1c(O)c(C(CC)=NCCCN(C)C)c(=O)[nH]c1=O,-13%,-5,-1%,-12%,i,-64*
C[C@@]12OC(=O)[C@]1([C@@H](O)[C@@H]1C=CCCC1)NC(=O)[C@H]2CCCl,0.019µM*,·,·,·,·,·
OCCN1CCN(CCCN2c3ccccc3Sc3ccc(C(F)(F)F)cc32)CC1,28µM*!,-86,-66%,?,?,-96*
ClC1=C(Cl)C(Cl)=C(Cl)C1=C/C=C/c1ccccc1,?,4,-2%,-2%,?,2
CC(C)N1CC=C(c2c[nH]c3ccccc23)CC1,-8%,-21,-4%,?,i,-58*
O=C1NC(=O)N(c2ccccc2)C(=O)/C1=C\C=C\c1ccccc1,14µM*,17,-49%,7.1µM*,14µM*,5
O=C1/C(=C/c2ccccc2)C[C@@]2(O)[C@H]3Cc4ccc(O)c5c4[C@@]2(CCN3CC2CC2)C1O5 (stereo not given in full),3.5µM*,-45,10µM*,5.6µM*,7.1µM*,-4
CC(C(=O)c1c[nH]c2ccccc12)N1CCOCC1 (stereo not given),-18%,5,39%,36%,i,12
COC(=O)C1=C(c2ccc(F)cc2OCc2ccccc2)C[C@@H]2CC[C@H]1N2C(=O)NC1CCN(Cc2ccccc2)CC1,?,-8,-32%,?,14µM*,-108*
